From PubChem BioAssay (NCI)
Values joined by “and” are separate entries in the source; they are usually repeats but may differ in a detail not shown here. Identical values can stand only once. Compounds without any hit were thinned out: in the full panel of roughly 83,000, 20% have a hit.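 Step 1: grow cells in 96-well plates. Step 2: add test compound at a single concentration. Step 3: incubate 48 h. Step 4: record percent growth.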 Active and inactive are the calls of the source. Rule for the calls: active = growth percent below 10; inactive = the rest.

What was measured:
Assay in all cases: NCI-60 one-dose screen, 48 h (100 = growth as untreated, 0 = no growth, -100 = all killed)
Conditions in all cases: 10 µM unless noted
HCT-15 colon = test system: HCT-15 colon
HT29 colon = test system: HT29 colon
SNB-75 CNS = test system: SNB-75 CNS
SNB-19 CNS = test system: SNB-19 CNS
U251 CNS = test system: U251 CNS
PC-3 prostate = test system: PC-3 prostate
SK-MEL-5 melanoma = test system: SK-MEL-5 melanoma
UACC-62 melanoma = test system: UACC-62 melanoma
LOX IMVI melanoma = test system: LOX IMVI melanoma
SK-MEL-28 melanoma = test system: SK-MEL-28 melanoma

Structure (SMILES)	growth (HCT-15 colon)	growth (HT29 colon)	growth (SNB-75 CNS)	growth (SNB-19 CNS)	growth (U251 CNS)	growth (PC-3 prostate)	growth (SK-MEL-5 melanoma)	growth (UACC-62 melanoma)	growth (LOX IMVI melanoma)	growth (SK-MEL-28 melanoma)
Cc1cccc(Cc2cnc(NC(=O)CCCOc3ccc(Cl)cc3)s2)c1	24.6% (inactive)	11.6% (inactive)	21.3% (inactive)	27.6% (inactive)	14% (inactive)	42.5% (inactive)	30.7% (inactive)	32.4% (inactive)	35.6% (inactive)	58.4% (inactive)
Clc1ccc(/C=N\N2CCCCCC2)cc1	95.7% (inactive) and 92.9% (inactive)	101% (inactive) and 84.9% (inactive)	100% (inactive) and 110% (inactive)	96.4% (inactive) and 109% (inactive)	92.3% (inactive) and 98.5% (inactive)	105% (inactive)	98.2% (inactive) and 106% (inactive)	92.1% (inactive) and 104% (inactive)	102% (inactive)	104% (inactive) and 107% (inactive)
CCCCCCCCn1ccc2cc(NC(=O)CN3CCN(c4nc(C)cc(N5CCCCC5)n4)CC3)ccc21	73.2% (inactive)	57.4% (inactive)	87.6% (inactive)	94.3% (inactive)	80.4% (inactive)	71.8% (inactive)	82.1% (inactive)	81.2% (inactive)	103% (inactive)	94.6% (inactive)
CCCCCCCCCCCCC[C@H](O)C[C@H](O)[C@H](C)N	97.8% [1.25 µM] (inactive)	103% [1.25 µM] (inactive)	129% [1.25 µM] (inactive)	104% [1.25 µM] (inactive)	85.2% [1.25 µM] (inactive)	97% [1.25 µM] (inactive)	97.6% [1.25 µM] (inactive)	113% [1.25 µM] (inactive)	90.8% [1.25 µM] (inactive)	115% [1.25 µM] (inactive)
CC(C)(C)c1cc(C(C)(C)c2ccccc2)cc(Cc2cc(C(C)(C)c3ccccc3)cc(C(C)(C)C)c2O)c1O	95.8% (inactive)	93.3% (inactive)	94.5% (inactive)	106% (inactive)	94.3% (inactive)	74.9% (inactive)	97.4% (inactive)	92.3% (inactive)	89.5% (inactive)	106% (inactive)
Nc1nc2c(s1)CCc1cn(S(=O)(=O)c3ccccc3)cc1-2	98.3% (inactive) and 99.3% (inactive)	106% (inactive)	80.5% (inactive) and 89.9% (inactive)	94.6% (inactive) and 97% (inactive)	80.3% (inactive) and 97.7% (inactive)	75.6% (inactive) and 84.4% (inactive)	90.1% (inactive) and 95% (inactive)	79.4% (inactive) and 96.3% (inactive)	84.1% (inactive) and 104% (inactive)	113% (inactive) and 104% (inactive)
CCNC(=O)Nc1ncccc1OCc1ccc(F)cc1	99.7% (inactive)	95.5% (inactive)	102% (inactive)	102% (inactive)	96.8% (inactive)	103% (inactive)	101% (inactive)	94.6% (inactive)	94.6% (inactive)	113% (inactive)
COC1=CC(=O)C(OC)=C(O)C1=O	97.7% (inactive)	106% (inactive)	77% (inactive)	101% (inactive)	101% (inactive)	97.2% (inactive)	97.8% (inactive)	96.1% (inactive)	99.6% (inactive)	102% (inactive)
CCN(CC)CCCN1C(=O)c2c(c(C)c3c(oc4cc(OC)ccc43)c2C)C1=O	80.6% (inactive)	86.9% (inactive)	146% (inactive)	99.1% (inactive)	103% (inactive)	85.3% (inactive)	77.6% (inactive)	102% (inactive)	87.7% (inactive)	-82.6% (active)
ON=C1CCCCCCCC1	105% (inactive)	104% (inactive) and 110% (inactive)	101% (inactive) and 80.7% (inactive)	106% (inactive) and 104% (inactive)	107% (inactive) and 110% (inactive)	95.3% (inactive) and 104% (inactive)	106% (inactive)	103% (inactive) and 110% (inactive)	95.4% (inactive) and 102% (inactive)	105% (inactive) and 113% (inactive)
C#Cc1cc(C(=O)Nc2ccc(CN3CCN(C)CC3)c(C(F)(F)F)c2)ccc1C	26.3% (inactive)	5.65% (active)	76.3% (inactive)	94.9% (inactive)	56% (inactive)	61.5% (inactive)	15.6% (inactive)	40.2% (inactive)	31.1% (inactive)	18.8% (inactive)
COc1ccc2c(c1)c(-c1nc(-c3c[nH]c4c(Cl)nccc34)cs1)cn2C	64.3% (inactive)	84% (inactive)	82.9% (inactive)	105% (inactive)	86.5% (inactive)	72.6% (inactive)	45.4% (inactive)	87.8% (inactive)	80% (inactive)	105% (inactive)
BrC1=C(Br)C(Br)(Br)C(Br)=C1Br	60.8% (inactive)	63.9% (inactive)	72.7% (inactive)	92.3% (inactive)	91.9% (inactive)	84.6% (inactive)	102% (inactive)	71% (inactive)	45.5% (inactive)	93% (inactive)
O=C1C(=C(O)c2ccccc2)C(=O)c2ccccc21	102% (inactive)	109% (inactive)	76.5% (inactive)	98.1% (inactive)	109% (inactive)	94.5% (inactive)	107% (inactive)	96% (inactive)	99% (inactive)	105% (inactive)
COc1ccc2c(c1)CCNC21C(=O)Nc2c(Br)cc(Br)cc21 (stereo not given)	104% (inactive)	104% (inactive)	70.6% (inactive)	91.5% (inactive)	96.7% (inactive)	97.9% (inactive)	98.4% (inactive)	86.6% (inactive)	102% (inactive)	101% (inactive)
COc1ccccc1/C=C/C(=O)/C=C/c1ccccc1OC	-2.72% (active) and -27.6% (active)	-42.7% (active) and -16.4% (active)	45.2% (inactive) and 12.6% (inactive)	33.5% (inactive) and 38.5% (inactive)	-81% (active) and -40.1% (active)	0.508% (active) and 17% (inactive)	-89.4% (active) and -77% (active)	-61.6% (active) and -64.3% (active)	-60.1% (active) and -53.8% (active)	-58.9% (active) and -57.8% (active)
O=C1/C(=C/c2ccccc2)CN(C(=O)C(Cl)Cl)C/C1=C\c1ccccc1	-24.2% (active)	5.46% (active)	43.9% (inactive)	-35.8% (active)	-63.8% (active)	-32.8% (active)	-32.3% (active)	-66.4% (active)	-88.4% (active)	-25.7% (active)
Cn1cc(C2=C(c3cccc4ccccc34)C(=O)NC2=O)c2cc(Br)ccc21	91.3% (inactive)	90.5% (inactive)	37.9% (inactive)	108% (inactive)	91.7% (inactive)	97.3% (inactive)	93.5% (inactive)	112% (inactive)	89.8% (inactive)	111% (inactive)
COc1ccc(-c2cc(=O)c3c(O)cc(O)cc3o2)cc1	103% (inactive) and 100% (inactive)	110% (inactive) and 109% (inactive)	99.1% (inactive) and 118% (inactive)	105% (inactive) and 83.4% (inactive)	92.9% (inactive) and 84% (inactive)	94.9% (inactive) and 83.8% (inactive)	104% (inactive) and 92.7% (inactive)	104% (inactive) and 96.9% (inactive)	82.8% (inactive) and 91.6% (inactive)	113% (inactive) and 111% (inactive)
O=C(CCl)n1nnnc1Cc1ccccc1	102% (inactive)	95.6% (inactive)	84.9% (inactive)	96.4% (inactive)	90.3% (inactive)	94.7% (inactive)	109% (inactive)	89.5% (inactive)	87% (inactive)	110% (inactive)
O=C(NCc1ccc(Cn2c(=O)sn(-c3ccc(Cl)cc3)c2=O)cc1)OCc1ccc2c(Cl)cc(Cl)c(O)c2n1	15.7% (inactive)	111% (inactive)	69% (inactive)	39.1% (inactive)	36.3% (inactive)	35.5% (inactive)	33% (inactive)	33.4% (inactive)	31.6% (inactive)	47% (inactive)
